High-throughput results: PubChem, National Center for Advancing Translational Sciences (NCATS)
Hits are enriched below; roughly 11% of the tested compounds scored in any of these assays.
G9a block: inhibitors of human histone lysine methyltransferase G9a | G9a H3K9 monomethylation, AlphaScreen, 2 h | Q96KQ7 | Potency, µM (titrated, usually from 102 µM), for inactives: top-dose activity, negative = inhibition, most hits filed as inhibitors | 350,000 compounds, 8.8% hits | AID 504332; note: % is set by controls: 0 for no effect and ±100 for the full control effect; nearly all actives have a fitted effect of over 75% in size
Target sequence (Q96KQ7 913-1193 limits assumed): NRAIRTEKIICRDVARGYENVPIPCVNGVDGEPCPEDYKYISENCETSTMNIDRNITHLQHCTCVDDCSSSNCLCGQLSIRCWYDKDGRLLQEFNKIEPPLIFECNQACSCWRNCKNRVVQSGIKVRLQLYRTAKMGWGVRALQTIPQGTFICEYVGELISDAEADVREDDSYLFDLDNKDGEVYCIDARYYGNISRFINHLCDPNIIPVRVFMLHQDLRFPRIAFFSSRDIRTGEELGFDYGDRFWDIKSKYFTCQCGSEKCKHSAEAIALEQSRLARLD
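Chemiluminescent proximity detection of H3K9 monomethylation, read after 10 min bead incubation in the dark. Reaction: 20 nM G9a, 500 nM biotin-H3K9 peptide, 20 uM SAM cofactor, 2 h, room temperature, following 15 min enzyme-compound preincubation.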
L3MBTL1 inh: inhibitors of human L3MBTL1. Q9Y468. AlphaScreen L3MBTL1–H3K9me1 peptide binding. 230,000 compounds, 0.66% hits. Potency, µM (series often up to 57.1 µM), for inactives: at the highest dose activity, negative = inhibition, usual class: inhibitors; note: % is set by controls: 0 for no effect and ±100 for the full control effect; nearly all actives have a fitted effect of over 60% in size
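Read-out is AlphaScreen signal from streptavidin donor and nickel chelate acceptor beads (10 ug/mL final each) bridging L3MBTL1 (50 nM) and biotinylated K9-monomethylated H3(1-15) peptide (75 nM), after 30 min compound exposure at room temperature.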
HP1b binding inh: blocks HP1-beta chromodomain binding to methylated histone tails | AlphaScreen HP1-beta / biotin-H3K9me3 peptide binding | Potency, µM (series often up to 114 µM), inactives show at the highest dose activity change, negative = inhibition, usual class: inhibitors | 390,000 compounds, 0.56% hits | AID 540317; note: nearly all actives have a fitted effect of over 70% in size
Target sequence (P83916 whole entry, looked up): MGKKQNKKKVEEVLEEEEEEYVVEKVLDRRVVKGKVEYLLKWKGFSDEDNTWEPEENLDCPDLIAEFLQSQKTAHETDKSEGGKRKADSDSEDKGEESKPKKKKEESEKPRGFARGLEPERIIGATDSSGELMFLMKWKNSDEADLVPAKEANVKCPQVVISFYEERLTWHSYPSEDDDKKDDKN
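HP1-beta protein (50 nM final) preincubated 30 min at room temperature with biotinylated H3(1-18)K9me3 peptide (50 nM) in PBS pH 7.4, 0.01% Tween-20, then compound added for 30 min. AlphaScreen streptavidin donor/nickel chelate acceptor beads (10 ug/mL final), 30 min dark, luminescence read.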
JMJD2A Tudor: JMJD2A Tudor domain (human) inhibition; O75164; AlphaScreen JMJD2A-Tudor / H3K4me3 peptide binding; Potency, µM (doses to about 114 µM), inactives show at the top dose activity change, negative = inhibition, hits mostly inhibitors; 390,000 compounds, 4.4% hits; AID 504339; note: % is set by controls: 0 for no effect and ±100 for the full control effect; nearly all actives have a fitted effect of over 50% in size
BAZ2B block: BAZ2B (human) inhibition; Q9UIF8; AlphaScreen BAZ2B-H3K14Ac peptide displacement; Potency, µM (series often up to 114 µM), for inactives: at the highest dose activity change, negative = inhibition, usual class: inhibitors; 360,000 compounds, 4.4% hits; note: % is set by controls: 0 for no effect and ±100 for the full control effect; nearly all actives have a fitted effect of over 60% in size
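Complex of BAZ2B and biotin-H3K14Ac (50 nM apiece) forms over 30 min at RT, then faces library compounds up to 110 uM for another 30 min; AlphaScreen beads added, 20 min dark incubation, luminescence read.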
The depositor's hits bear a star; ? = inconclusive; · = no result given; [ ] = remark or other dose. Calls come from the whole dose curve; as a rule, active = well fitted inhibition curve with a large enough effect; inconclusive = small, poorly fitted or top-dose-only effect; inactive = no such curve, though single readings can be large or run the other way. Potency is the fitted concentration of half-maximal effect.

SMILES	G9a block	L3MBTL1 inh	HP1b binding inh	JMJD2A Tudor	BAZ2B block
CCCc1oc(C(=O)O)cc1CN	?	·	39%	-19%	?
Cc1ccc(C)c(N2C(=O)N(Cc3ccccc3C)c3ccccc3S2(=O)=O)c1	-8%[59 µM]	·	25%	-18%	-13%
Cc1ccc(NC(=O)COC(=O)CCC(=O)c2cccs2)cc1	-11%	14%	27%	-1%	5%
COc1ccc(NC(=O)N(C2CCCCC2)C(C)c2ccco2)c(OC)c1 (configuration not stated)	45µM*	-5%	7%	?	?
CCC1CCCCN1CCCCOc1cccc(Cl)c1 (configuration not stated)	-21%	·	?	18µM*	?
O=C(/C=C\c1ccc(O)c(O)c1)O[C@@H]1C[C@](O)(C(=O)O)C[C@@H](O)[C@@H]1O	0.35µM*	·	·	·	·
O=C(Nc1ccc(N=Nc2ccccc2)c(NC(=O)C2CCCO2)c1)C1CCCO1 (configuration not stated)	?	?	?	35µM*	28µM*
Cn1cnnc1SCC(=O)Nc1ccc(Cl)c(S(=O)(=O)N2CCOCC2)c1	4%	13%	32%	14%	0%
CC(=O)N(CC1CCCO1)c1nnc(-c2ccccn2)s1 (configuration not stated)	56µM*	-1%	41%	-27%	50µM*
COc1ccc2[nH]cc(CCNc3nc(-c4cccnc4)nc4ccccc34)c2c1	-3%[0.501 µM]	·	·	·	·
COc1ccccc1CNC(=O)COC(=O)c1ccc(C)c(S(=O)(=O)N2CCOCC2)c1	4%[0.501 µM]	-1%	28%	6%	1%
O=C(NCCCl)C1Cc2c(ccc3ccccc23)O1 (configuration not stated)	40µM*	1%	36%	-6%	-28%
Cc1ccc2nc(SCC(=O)Nc3cccc(S(=O)(=O)NC4=NCCCCC4)c3)[nH]c2c1	·	-3%	40%	-3%[11.4 µM]	?
COc1ccccc1N1CCN(C(=O)Cn2cnc3onc(-c4ccc(F)cc4)c3c2=O)CC1	-11%[59 µM]	·	-14%	-30%	1%[57.1 µM]
Cc1ccc(-c2nc3cc(C(C)C)ccc3o2)cc1NC(=O)c1cc([N+](=O)[O-])ccc1N1CCOCC1	-26%[59 µM]	·	26%	-19%	89µM*
O=C(Nc1nc(-c2ccccn2)cs1)c1ncc(Cl)c(Cl)c1Cl	·	-9%	29%	-25%	-6%
Cc1cccc(N2C(=O)C(CC(=O)Nc3ccccc3)N(C3CCCCC3)C2=O)c1 (configuration not stated)	-4%[59 µM]	·	45%	-18%	0%
COC(=O)C1CCN(Cc2cc(=O)oc3cc(C)c(Cl)cc23)CC1	20%[2.33 µM]	·	28%	-5%	7%
CCNc1sc(C(=O)c2cccs2)c(N)c1C#N	-41%[12.7 µM]	4%[11.4 µM]	3%	-34%	-4%
COCCSc1ccccc1C(=O)NCC1CCCO1 (configuration not stated)	6.3µM*	·	20%	-20%	-2%
S=c1c2c(nc3nc[nH]n13)CCC2	·	5%	26%	6.3µM*	45µM*
O=c1c2ccccc2ncn1Cc1ccc(Cl)c(Cl)c1	·	-6%	45%	-2%	3%
CCOC(=O)c1cnn(-c2ccc(C(=O)Nc3cc(OC)c(OC)c(OC)c3)cc2)c1N	?	·	25%	-12%	-13%
O=C(N/N=C/C(Cl)=C/c1ccc([N+](=O)[O-])cc1)C(=O)Nc1ccc(C(=O)O)cc1	50µM*	9%	?	-34%[11.4 µM]	?
CCN(C(=O)c1cccnc1SC)C12CC3CC(CC(C3)C1)C2	3%	·	31%	8%	-3%
SMILES	G9a block	L3MBTL1 inh	HP1b binding inh	JMJD2A Tudor	BAZ2B block
O=C(c1cc2ccccc2o1)N1CCN(S(=O)(=O)c2cccs2)CC1	16µM*	·	26%	0%	13%
Cc1n[nH]c(=O)c2c(NC(=O)COC(=O)c3cc(F)cc(F)c3)oc(C)c12	45µM*	1%	46%	-19%	1%
O=C1/C(=C/c2ccc(N3CCOCC3)o2)SC(=Nc2ccccc2)N1CCc1c[nH]c2ccccc12	?	-14%	-38%	?	?
COc1ccccc1Nc1nc(-c2cccc(N3C(=O)c4ccccc4C3=O)c2)cs1	25µM*	-4%	17%	-13%	-3%
CCOC(=S)SCC(=O)N1CCc2cc(OC)c(OC)cc2C1C1C(=O)CC(C)(C)CC1=O (configuration not stated)	45µM*	12%	10%	-33%	12%
O=C(CSc1nc2ccccc2c(=O)[nH]1)c1ccc(O)c(O)c1	5%[12.7 µM]	-5%[11.4 µM]	-58%	56µM*	-8%
COc1cccc(CNC(=O)c2ccc3c(c2)N(Cc2ccc(F)cc2Cl)C(=O)c2ccccc2S3)c1	-4%[59 µM]	·	23%	-19%	-2%
CCCn1ccc2c(OCC(=O)Nc3ccc(F)cc3F)cccc2c1=O	-3%[59 µM]	·	21%	-4%	-2%
Cc1nn(-c2ccccc2)c(C)c1NC(=O)COC(=O)c1ccccc1	?	-1%	35%	7%	6%
COc1ccc(/C=C/C(=O)c2ccc(C)c([N+](=O)[O-])c2)cc1O	45µM*	-14%	-22%	?	?
CCc1ccc(OCC(=O)O/N=C(\N)c2ccccn2)cc1	?	3%	44%	7%	1%
OCCC1CN(C2CCN(c3ccccc3)CC2)CCN1Cc1ccc(F)c(F)c1 (configuration not stated)	?	-22%	18%	1%	-18%
COc1ccccc1C(=O)Nn1c(C)nc2ccccc2c1=O	4%	·	5%	-15%	3%
COc1ccc(C2(CNC(=O)c3ccccc3[N+](=O)[O-])CCOCC2)cc1	40µM*	-11%	42%	-12%	-7%
COCCc1nn2c(=O)cc(COC(=O)c3ccc4c(c3)OCO4)nc2s1	12%[59 µM]	·	14%	-24%	-28%
Cc1ccc(S(=O)(=O)Nc2cc(=O)[nH]c(SCC(=O)Nc3ccccc3Cl)n2)cc1	56µM*	1%	44%	-2%	56µM*
COc1cccc(NC(=O)c2cc3c(=O)n(Cc4cccnc4)ccc3nc2C)c1	-1%[59 µM]	·	30%	-11%	-12%
CCC(C)OC(=O)c1[nH]c2c(c1C)C(=O)CC(c1ccc(N(C)C)cc1)C2 (configuration not stated)	14µM*	-8%	-6%	?	?
Cc1ccc(NC(=O)CN(C)C(=O)Cc2ccc3c(c2)CCC3)cc1	50µM*	-1%	32%	-1%	9%
CSc1cccc(NC(=O)C(c2ccccc2)N2Cc3ccccc3C2=O)c1 (configuration not stated)	?	·	-15%	-34%	?
Cc1ccc(S(=O)(=O)Nc2cccc(S(=O)(=O)Nc3ccccc3C(=O)O)c2)c(C)c1	·	-4%	21%	-10%	·
Cc1c(C(=O)N(Cc2ccc(N(C)C)cc2)C2CCS(=O)(=O)C2)oc2ccccc12 (configuration not stated)	13µM*	-17%	?	14µM*	28µM*
CCN(CC)C(=O)c1cc([N+](=O)[O-])cc2c1-c1ccc([N+](=O)[O-])cc1C2=C(C#N)C#N	50µM*	-28%	8%	?	?
COc1ccc(CNc2ncnc3nc[nH]c23)cc1OC	·	·	45%	-13%	·
CC1CCN(c2oc(Cc3cccc4ccccc34)nc2C#N)CC1	8.9µM*	?	?	?	?
Cn1c(=S)[nH]c(=O)c2ncc(=O)[nH]c21	?	-12%	28%	28µM*	-21%
